Source: PubChem BioAssay AID1028 (SRMLSC, 2008)
Results with a measured potency or affinity are listed apart.

The compounds below were run against diphosphomevalonate decarboxylase (Streptococcus pneumoniae D39) (UniProt Q9FD53) (assay: S. pneumoniae DPM-DC inhibition retest, confirmation, biochemical, cuvette format, coupled NADH fluorescence (AID 1028)). Settings: purified DPM-DC, rate, at 50 µM, hits give high values;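 active = enzyme inhibitor confirmed by dose series, half-maximal inhibitory concentration at most 40 µM; inactive = the rest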.

inhibition, inactive:
CCN(CC)C(=O)c1ccccc1-n1sc2ccccc2c1=O 14.9%, CN(C)C(=O)c1ccccc1-n1sc2ccccc2c1=O 16.7%, COc1ccc2nc(-c3ccc(C)cc3)oc2c1 5.23%, COc1ccc(OC)c(-c2nc3cc(N)ccc3o2)c1 10.3%, COc1ccccc1-c1nc2ccccc2o1 6.39%, COc1ccc2oc(-c3cccc([N+](=O)[O-])c3)nc2c1 7.59%, COc1ccc2oc(-c3cccc(C)c3)nc2c1 2.37%, COc1ccc2nc(-c3cc(OC)c(OC)c(OC)c3)oc2c1 3.99%, COc1ccc2nc(-c3ccc(F)cc3)oc2c1 4.34%, Nc1ccc2oc(-c3cccc(Cl)c3)nc2c1 8.07%, Cc1ccc(-c2nc3cc(N)ccc3o2)cc1F 16%, O=C(c1ccccc1-n1sc2ccccc2c1=O)N1CCOCC1 13.7%, COc1ccc2oc(-c3cccc(N)c3)nc2c1 -0.79%, Fc1cccc(-c2nc3ccccc3o2)c1 4.51%, Nc1ccc2oc(-c3ccc(Cl)cc3)nc2c1 12.8%, COc1ccc(-c2nc3cc(N)ccc3o2)cc1 13.2%, c1ccc(-c2nc3ccccc3o2)cc1 2.96%, COc1ccc2oc(-c3ccncc3)nc2c1 -0.2%, Cc1ccc(C)c(-c2nc3ccccc3o2)c1 -0.27%, COc1ccc2oc(-c3ccc([N+](=O)[O-])cc3)nc2c1 1.63%, Cc1ccc(C)c(-c2nc3ccc(N)cc3o2)c1 13%, Cc1ccc(-c2nc3ccccc3o2)cc1 7.2%, Cc1ccccc1-c1nc2ccccc2o1 1.75%, Cc1ccc(C)c(-c2nc3c(N)cccc3o2)c1 6.19%
